Measured values: PubChem BioAssay (NCI)
This is part of a sample that, as a whole, favours compounds with a hit. Of some 83,000 tested, about 20% had one in any assay.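 In brief: 96-well plates, 48 h treatment, single concentration, percent growth endpoint.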 Values without a mark were called inactive. Activity calls are given as the source filed them. How the source made its calls: active means growth percent below 10; inactive means the rest.

Key:
Test in all cases: NCI-60 one-dose screen, 48 h (100 = growth as untreated, 0 = no growth, -100 = all killed)
Conditions in all cases: 10 µM unless noted
NCI-H23 lung = test system: NCI-H23 lung
NCI-H226 lung = test system: NCI-H226 lung
NCI-H322M lung = test system: NCI-H322M lung
HOP-62 NSCLC = test system: HOP-62 NSCLC
NCI-H460 lung = test system: NCI-H460 lung
HOP-92 NSCLC = test system: HOP-92 NSCLC
NCI-H522 lung = test system: NCI-H522 lung
A549/ATCC NSCLC = test system: A549/ATCC NSCLC
786-0 renal = test system: 786-0 renal
COLO 205 colon = test system: COLO 205 colon
DU-145 prostate = test system: DU-145 prostate
K-562 leukemia = test system: K-562 leukemia
MALME-3M melanoma = test system: MALME-3M melanoma
MDA-MB-231 breast = test system: MDA-MB-231 breast
RXF 393 renal = test system: RXF 393 renal
SF-268 CNS = test system: SF-268 CNS
SF-295 CNS = test system: SF-295 CNS
SF-539 CNS = test system: SF-539 CNS
UACC-257 melanoma = test system: UACC-257 melanoma
M14 melanoma = test system: M14 melanoma

Row | SMILES | growth (NCI-H23 lung) | growth (NCI-H226 lung) | growth (NCI-H322M lung) | growth (HOP-62 NSCLC) | growth (NCI-H460 lung) | growth (HOP-92 NSCLC) | growth (NCI-H522 lung) | growth (A549/ATCC NSCLC) | growth (786-0 renal) | growth (COLO 205 colon) | growth (DU-145 prostate) | growth (K-562 leukemia) | growth (MALME-3M melanoma) | growth (MDA-MB-231 breast) | growth (RXF 393 renal) | growth (SF-268 CNS) | growth (SF-295 CNS) | growth (SF-539 CNS) | growth (UACC-257 melanoma) | growth (M14 melanoma)
1 | CCOc1ccc(NC(=O)CSc2oc(-c3ccccc3)nc2S(=O)(=O)c2ccc(F)cc2)cc1 | 65.8% | 80.2% | 75.5% | 58.2% | 53.9% | 31.1% | 67.8% | 46% | 45.5% | 93.2% | 89.8% | 65.9% | 78.3% | 64.2% | 77.6% | 60.2% | 50% | 6.59% (active) | 70.1% | 86.9%
2 | O=C(Cn1c(-c2ccc([N+](=O)[O-])cc2)nc2ccccc21)NNC(=O)c1cccnc1 | 83.4% | 60.3% | 88.6% | 95.2% | 76.2% | 38% | 54.7% | 91.1% | 93% | 92.6% | 90.3% | 63.4% | 105% | 92.4% | 98.7% | 89.2% | 83.4% | 88.9% | 86.7% | 91%
3 | Cc1ccc(-c2cc(-c3ccc(Cl)cc3)nc(NC(=O)c3cccnc3)n2)cc1 | 96.5% | 98.6% | 98.5% | 114% | 102% | 117% | 93.5% | 105% | 102% | 109% | 106% | 87.6% | 111% | 91.3% | 94.1% | 97.6% | 103% | 106% | 121% | 109%
4 | Cc1c(-n2nnc(-c3nc4ccccc4s3)c2N)c(=O)n(-c2ccccc2)n1C | 93.3% | 91.4% | 100% | 103% | 103% | 104% | 90.6% | 105% | 107% | 104% | 115% | 102% | 97.6% | 113% | 121% | 99.8% | 103% | 92.2% | 102% | 110%
5 | CN(C)Cc1ccc(NC(=O)c2cncc(C#Cc3cnc(N)c4ncccc34)c2)cc1F | 78.1% | 130% | 109% | 96.5% | 67.4% | 80.7% | 100% | 65.7% | -71.8% (active) | 49.5% | 86.8% | -4.46% (active) | 65.6% | -73.1% (active) | 40.1% | 94% | 95.9% | 95.4% | 88.7% | -84.5% (active)
6 | COC(=O)c1c2c(c(C)[n+]([O-])c1C)C(=O)C=C(NCc1ccc(Br)cc1)C2=O | -44.8% (active) | -42.9% (active) | -14.9% (active) | -77.2% (active) | -53.8% (active) | -53.8% (active) | -44.8% (active) | -28.2% (active) | -8.26% (active) | -69.8% (active) | -87.7% (active) | 2.51% (active) | -97.9% (active) | -4.67% (active) | -46.1% (active) | -43.7% (active) | -97.9% (active) | -86.8% (active) | -80.6% (active) | -83.9% (active)
7 | CC(C)OC(=O)c1ccc2[nH]c(O)c(C(=Nc3ccc(N(C)C(=O)CN4CCN(C)CC4)cc3)c3ccccc3)c2c1 | -59.9% (active) | 20.1% | -6.59% (active) | -68.8% (active) | -57.9% (active) | 1.36% (active) | -60.6% (active) | -46.7% (active) | -92.4% (active) | -59.4% (active) | -23% (active) | -15.2% (active) | -85% (active) | -71.4% (active) | -96.8% (active) | -32.7% (active) | -26.9% (active) | -95.6% (active) | -64.9% (active) | -85.1% (active)
8 | CC(=O)N1N=C(c2ccc(Nc3nc(Nc4ccc(Cl)cc4)nc(Nc4ccc(Cl)cc4)n3)cc2)CC1c1ccco1 (stereo not given) | 85.4% | 100% | 103% | 91.9% | 96.9% | 99.9% | 68.4% | 72.1% | 86.7% | 109% | 107% | 79.5% | 97.9% | 92.7% | 71.1% | 103% | 92.8% | 96% | 96.4% | 90.5%
9 | O=C(CSc1nc2ccc([N+](=O)[O-])cc2[nH]1)Nc1cccc(C(F)(F)F)c1 | 1.74% (active) | 10.8% | 50.1% | 27.6% | 14.4% | -28.9% (active) | 3.44% (active) | 23.2% | 23.9% | 16.8% | 30.6% | 13.6% | -0.63% (active) | 38.5% | 44.7% | 24.3% | 33% | 36.5% | 14.3% | 27.6%
10 | O=C(Nc1cc(Cl)ccc1O)c1ccc(Nc2ccnc(C(F)(F)F)c2)cc1 | 9.34% (active) | 52.1% | 61.7% | 46.3% | 7.25% (active) | 86% | 23.7% | 36.5% | 49% | 87.9% | 42.9% | 5.89% (active) | 60.5% | 68.1% | 98.9% | 69.1% | -7.57% (active) | 80.4% | 78% | 46.8%
11 | c1ccc(C2=NN[C@H](c3cn(-c4ccccc4)nc3-c3ccccc3)C2)cc1 | 59.3% | 25.5% | 47.8% | -14.5% (active) | 29% | 34.6% | 75.6% | 17.1% | 6.85% (active) | 66.5% | 56.1% | 85.2% | 53.4% | 14% | 32.1% | 52% | -23.8% (active) | 38.5% | 65.2% | 45.6%
12 | Cc1cc(Cl)ccc1NC(=O)c1cc2ccccc2cc1O | 7.5% (active) | 33.5% | -1.74% (active) | 33.9% | 2.76% (active) | -12.1% (active) | -8.43% (active) | 20.8% | 28.4% | 99.8% | 31.1% | 9.93% (active) | 7.3% (active) | 23.7% | 28% | 30.8% | 8.91% (active) | 22.6% | -5.38% (active) | 30.4%
13 | CCCCOC(=O)OCc1cc(=O)c(O)co1 | 95.3% | 94.3% | 94.1% | 109% | 101% | 107% | 91.1% | 102% | 98.6% | 111% | 113% | 97.4% | 102% | 114% | 113% | 105% | 96.3% | 100% | 104% | 106%
14 | CC(=O)OC[C@]12CCC(C)(C)C[C@H]1[C@@]1(O)[C@H](O)C[C@@H]3[C@@]4(C)CCCNC(C)(C)[C@@H]4CC[C@@]3(C)[C@]1(C)CC2 | 106% | 102% | 98.1% | 107% | 110% | 112% | 93.6% | 106% | 101% | 117% | 111% | 106% | 106% | 103% | 117% | 106% | 102% | 103% | 101% | 92.4%
15 | Cc1cc2c([nH]1)CSc1cc(S(=O)(=O)c3ccccc3)c(=O)[nH]c1-2 | 11.4% [100 µM] | 32.6% [100 µM] | 47.1% [100 µM] | 33% [100 µM] | 4.49% [100 µM] (active) | 16.3% [100 µM] | 23.3% [100 µM] | 52.2% [100 µM] | 21.5% [100 µM] | -40.5% [100 µM] (active) | 15% [100 µM] | 17% [100 µM] | 25.1% [100 µM] | 23.3% [100 µM] | 52.6% [100 µM] | 22.1% [100 µM] | 11% [100 µM] | -28.3% [100 µM] (active) | 62.2% [100 µM] | -13.7% [100 µM] (active)
16 | CCOP(=O)(OCC)c1nc(-c2ccccc2)oc1NCc1cccnc1 | 102% | 104% | 106% | 100% | 107% | 114% | 92.8% | 104% | 104% | 117% | 107% | 102% | 100% | 108% | 110% | 104% | 106% | 96.2% | 109% | 111%
